Assay outcomes (PubChem)
HP1b chromo inh: blocks HP1-beta chromodomain binding to methylated histone tails | P83916 | AlphaScreen HP1-beta / biotin-H3K9me3 peptide binding | Potency, µM (titrated, usually from 114 µM), most hits filed as inhibitors | 0.56% of 390,000 active; note: nearly all actives have a fitted effect of over 70% in size
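HP1-beta protein (50 nM final) preincubated 30 min at room temperature with biotinylated H3(1-18)K9me3 peptide (50 nM) in PBS pH 7.4, 0.01% Tween-20, then compound added for 30 min. AlphaScreen streptavidin donor/nickel chelate acceptor beads (10 ug/mL final), 30 min dark, luminescence read.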
G9a inh: G9a (human) methyltransferase inhibition; G9a H3K9 monomethylation, AlphaScreen, 2 h; Potency, µM (highest dose often 102 µM), hits mostly inhibitors; 8.8% of 350,000 active; AID 504332; note: nearly all actives have a fitted effect of over 75% in size
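Enzyme 20 nM + cpd, 15 min RT; add b-H3K9 pep 500 nM / SAM 20 uM; 2 h RT; anti-H3K9me1 Ab 0.5 ug/mL + SA donor / anti-rabbit acceptor beads 20 ug/mL each, 10 min; AlphaScreen read.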
PLK1 PBD block: inhibitors of human PLK1 polo-box domain binding; Plk1 PBD binding of FITC phosphopeptide, fluorescence polarization; Potency, µM, hits mostly inhibitors; 2.8% of 360,000 active; AID 720504; note: series mostly up to about 57 µM; nearly all actives have a fitted effect of over 65% in size
PI5P4Ka inh: PI5P4K alpha (human) kinase inhibition; P48426; max response, %; 1.2% of 330,000 active; PI5P4Kalpha enzyme, ADP-Glo luminescence, 60 min; hits give low values; active = max response of -50% or lower; inconclusive = between -30% and -50%; inactive = -30% or higher; note: value at the top dose of about 77 µM
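Enzyme plus substrate dispensed, test compounds pinned in, then ATP (5 microM final) added. After 60 min at RT, ADP-Glo reagent 1 for 45 min and reagent 2 for 30 min preceded luminescence imaging.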
BAZ2B block: BAZ2B (human) inhibition | AlphaScreen BAZ2B-H3K14Ac peptide displacement | Potency, µM (top dose mostly 114 µM), usual class: inhibitors | 4.4% of 360,000 active | AID 504333; note: nearly all actives have a fitted effect of over 60% in size
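AlphaScreen displacement of biotin-H3(5-23)K14Ac peptide (50 nM final) from BAZ2B (50 nM final) in PBS pH 7.4, 0.01% Tween-20; complex preformed 30 min RT, then compounds (top 110 uM) 30 min RT, beads 20 min dark.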
JMJD2A Tudor: inhibitors of human JMJD2A Tudor domain; O75164; AlphaScreen JMJD2A-Tudor / H3K4me3 peptide binding; Potency, µM (top dose mostly 114 µM), hits mostly inhibitors; 4.4% of 390,000 active; AID 504339; note: nearly all actives have a fitted effect of over 50% in size
Target sequence (O75164 whole entry, looked up, the tested form may be a part): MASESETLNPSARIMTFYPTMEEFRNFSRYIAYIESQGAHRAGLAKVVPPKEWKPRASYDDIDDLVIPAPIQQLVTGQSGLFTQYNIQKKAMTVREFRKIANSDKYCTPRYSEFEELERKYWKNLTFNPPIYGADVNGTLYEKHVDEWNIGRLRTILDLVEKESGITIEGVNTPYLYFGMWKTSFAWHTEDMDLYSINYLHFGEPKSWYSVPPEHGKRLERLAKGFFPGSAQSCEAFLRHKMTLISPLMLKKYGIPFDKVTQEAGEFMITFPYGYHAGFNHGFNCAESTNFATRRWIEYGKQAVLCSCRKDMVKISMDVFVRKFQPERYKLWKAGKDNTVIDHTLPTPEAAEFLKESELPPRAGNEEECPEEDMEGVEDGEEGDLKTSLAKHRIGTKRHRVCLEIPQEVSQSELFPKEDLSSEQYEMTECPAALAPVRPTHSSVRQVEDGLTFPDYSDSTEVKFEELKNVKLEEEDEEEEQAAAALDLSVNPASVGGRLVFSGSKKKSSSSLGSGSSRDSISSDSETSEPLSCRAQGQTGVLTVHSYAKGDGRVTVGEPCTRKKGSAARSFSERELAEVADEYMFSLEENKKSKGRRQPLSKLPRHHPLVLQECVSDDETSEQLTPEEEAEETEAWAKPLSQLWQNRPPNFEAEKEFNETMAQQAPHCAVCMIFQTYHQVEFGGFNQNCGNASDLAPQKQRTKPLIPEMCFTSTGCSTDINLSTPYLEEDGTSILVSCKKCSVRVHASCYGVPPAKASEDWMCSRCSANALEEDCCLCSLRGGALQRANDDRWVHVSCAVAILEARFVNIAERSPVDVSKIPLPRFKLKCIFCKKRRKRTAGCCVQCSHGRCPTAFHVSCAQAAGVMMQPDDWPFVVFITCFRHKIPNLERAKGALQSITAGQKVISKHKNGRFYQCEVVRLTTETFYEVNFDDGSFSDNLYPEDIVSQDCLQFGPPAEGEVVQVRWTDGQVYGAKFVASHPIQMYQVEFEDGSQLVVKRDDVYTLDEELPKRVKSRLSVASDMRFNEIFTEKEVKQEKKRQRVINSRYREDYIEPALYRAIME
Of the large screens only hits and unclear results are named; the others gave an inactive call; ! = a repeat was not active. Sampled rows, rich in hits. Any-hit rate of the full collection: about 12%. Unless noted, calls come from the whole dose curve; as a rule, active = well fitted curve in the direction sought with a large enough effect; inconclusive = small, poorly fitted or top-dose-only effect, or another doubt; inactive = no such curve, though single readings can be large; an effect the other way counts as inactive or inconclusive.

CCN1C(=O)S/C(=C/c2ccc(Oc3ccc([N+](=O)[O-])cn3)c(OC)c2)C1=O	G9a inh inconclusive
COCCN(CCOC)C(=O)C12CCC(C)(C(=O)C1)C2(C)C (stereo not drawn)	G9a inh 50µM (no result: PI5P4Ka inh)
C[C@H]([C@H](C)N1CC(=O)NC(=O)C1)N1CC(=O)NC(=O)C1	G9a inh 2.2µM (no result: HP1b chromo inh, PLK1 PBD block, PI5P4Ka inh, BAZ2B block, JMJD2A Tudor)
O=C(/C=C/c1ccco1)NC(=S)Nc1cccc(C(=O)O)c1	HP1b chromo inh 20µM, G9a inh 8.9µM, PLK1 PBD block inconclusive, PI5P4Ka inh -74, BAZ2B block 32µM, JMJD2A Tudor 20µM
COc1ccc(-c2cn3c(n2)sc2cc(C(=O)NCCC4=CCCCC4)ccc23)cc1	none (no result: PLK1 PBD block, PI5P4Ka inh)
COc1cccc(C(=O)c2c[nH]c(C(=O)NCc3cccs3)c2)c1	PLK1 PBD block inconclusive
CC(=O)C1=C(O)C(=O)OC1c1ccc(Cl)cc1 (stereo not drawn)	G9a inh 50µM, JMJD2A Tudor 14µM
CN1CCc2c(sc(N)c2C(=O)O)C1	G9a inh 28µM, PLK1 PBD block inconclusive
CCn1c(CCc2ccccc2)n[nH]c1=S	JMJD2A Tudor 3.5µM
Cc1c(C(=O)N2CCCCC2)c(S(=O)(=O)NCc2ccc(Cl)cc2)c(C)n1C	PLK1 PBD block 23.8µM, BAZ2B block inconclusive
O=C(CNC1CCCCC1)N1CCc2ccccc2C1	BAZ2B block 71µM, JMJD2A Tudor 3.2µM
CC(=C\C(=O)O)/C(=C/c1ccc(C)o1)C(=O)O	G9a inh 32µM, BAZ2B block inconclusive, JMJD2A Tudor inconclusive
Cc1cc(C)c2c(=O)n(CC(=O)NCCCN3CCOCC3)sc2n1	HP1b chromo inh 3.16µM, G9a inh 1.26µM, PLK1 PBD block 1.5µM, PI5P4Ka inh -100.9, BAZ2B block inconclusive, JMJD2A Tudor 1.12µM
O=C(Cc1c(F)cccc1Cl)Nc1cc(S(=O)(=O)N2CCOCC2)ccc1N1CCCC1	none (no result: G9a inh, BAZ2B block)
CCN(CC(=O)Nc1c(F)cccc1F)C(=O)c1cccc(S(=O)(=O)N(C)c2ccccc2)c1	none
COCCNc1nc(C)c(C(C)=O)s1	G9a inh 39.8µM
COc1ccc(C(C[N+](=O)[O-])c2c(-c3ccccc3)cc3ccccn23)c(OC)c1 (stereo not drawn)	G9a inh 10µM, BAZ2B block 79µM, JMJD2A Tudor inconclusive
Cc1ccc(Nc2nc(C)cc(C)n2)c(C(=O)O)c1	G9a inh 8.9µM (no result: PLK1 PBD block, PI5P4Ka inh)
O=C(CC1S/C(=N/N=C/c2ccco2)NC1=O)Nc1ccccc1 (stereo not drawn)	none
O=C(O)c1ccc(N/N=C/C=C/c2ccc([N+](=O)[O-])o2)cc1	HP1b chromo inh inconclusive, G9a inh 32µM, PI5P4Ka inh inconclusive, BAZ2B block 40µM, JMJD2A Tudor 45µM
O=C(Nc1ccc(N2CCN(c3ccc(F)cc3)CC2)c(C(=O)O)c1)c1ccccc1F	JMJD2A Tudor inconclusive (no result: PLK1 PBD block, PI5P4Ka inh)
CCN(CC(=O)Nc1ccc(OC)cc1)C(=O)c1ccc(NS(=O)(=O)c2ccc(C(C)=O)cc2)cc1	none
CC1C[N+](=C2C=C(N3CCOCC3)CC(C)(C)C2)CC(C)O1 (stereo not drawn)	HP1b chromo inh 25µM, PLK1 PBD block inconclusive, PI5P4Ka inh inconclusive, JMJD2A Tudor inconclusive
Cc1noc(C)c1-c1ccc2ncnc(NCc3ccco3)c2c1	none (no result: HP1b chromo inh, G9a inh, PLK1 PBD block, PI5P4Ka inh, BAZ2B block)
Cc1cc(C)cc(NC(=O)CN(c2ccc(F)cc2)S(C)(=O)=O)c1	HP1b chromo inh inconclusive, PLK1 PBD block 11µM
COc1cccc(NC(=S)N2CCn3cccc3C2c2cccnc2)c1 (stereo not drawn)	G9a inh 28µM, PLK1 PBD block inconclusive, BAZ2B block 50µM
Cc1nn(C(=O)c2ccccc2F)c(C)c1S(=O)(=O)N1CCOCC1	G9a inh inconclusive (no result: PLK1 PBD block, PI5P4Ka inh)
O=C(Nc1ccccc1F)c1ccc(Cn2nc(N3CCN(c4ccccc4)CC3)ccc2=O)o1	G9a inh inconclusive, BAZ2B block 31.6µM, JMJD2A Tudor 50.1µM (no result: PLK1 PBD block, PI5P4Ka inh)
CC(=O)c1cccc(NC(=O)c2ccc(Br)o2)c1	G9a inh inconclusive (no result: PI5P4Ka inh)
CN1Cc2cc(C(=O)c3cc(Cl)cc(CSc4ncccn4)c3O)cnc2NC1=O	G9a inh 50µM (no result: HP1b chromo inh, PLK1 PBD block, PI5P4Ka inh, JMJD2A Tudor)
Cc1noc(C)c1-c1cc(Nc2ccccc2)ncn1	none (no result: HP1b chromo inh, PLK1 PBD block, PI5P4Ka inh, BAZ2B block, JMJD2A Tudor)
C=CCc1cc(Cl)ccc1OCCN1CC(C)OC(C)C1 (stereo not drawn)	HP1b chromo inh inconclusive, G9a inh 4.5µM, BAZ2B block inconclusive, JMJD2A Tudor 2.2µM
O=C(c1cnccn1)N1CCC2(CC1)CN(c1ncccn1)C2	none (no result: HP1b chromo inh, PLK1 PBD block, PI5P4Ka inh, BAZ2B block, JMJD2A Tudor)
COc1ccc(-c2ccc(OC)c(C3C4C=CCCC4(C)C(=O)N3Cc3ccccc3)c2)cc1 (stereo not drawn)	none (no result: G9a inh, PLK1 PBD block, PI5P4Ka inh, BAZ2B block)
